# Source: PubChem
# Compounds with a hit are over-represented: about 2.2% of the library has one in this group of screens.
# TDP43 rescue: qHTS of TDP-43 Inhibitors. TDP-43 expressing yeast growth rescue, BacTiter-Glo, 24 h. Potency, µM (highest dose often 46.1 µM), inactives show at the highest dose growth rescue (activation), actives largely listed as activators. hit rate 1.8% among 410,000. AID 652104, 2013; note: % of control where 0% means no effect; nearly all actives have a fitted effect of over 50% in size
#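 Yeast cells expressing TDP-43 under galactose induction are exposed to compounds for 24 hr at 30 deg C. BacTiter-Glo luminescence measures growth, so protective compounds score as activators.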
# FUS suppressor: qHTS for Suppressors of FUS Proteinopathy: Primary screen using FUS-linked yeast assay. S. cerevisiae FUS-expressing, growth rescue, OD600, 24 h. hit rate 0.24% among 390,000. Potency, µM (top dose mostly 76.6 µM), most hits filed as activators;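 note: plate controls were DMSO vehicle for no effect and reference control for full effect; nearly all actives have a fitted effect of over 55% in size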
#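 Yeast expressing FUS under galactose induction, OD 0.005 in 2% galactose medium; compounds in a dilution series, 24 h at 30C. Growth rescue by absorbance at 600 nm; CP55940 positive control, DMSO negative.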
# Mito fusion act: qHTS Assay for Small Molecule Inhibitors of Mitochondrial Division or Activators of Mitochondrial Fusion; S. cerevisiae fusion-defective mutant growth rescue, CellTiterGlo 48 h; Potency, µM (series often up to 46.1 µM), without a hit: at the highest dose growth rescue (activation), actives largely listed as activators; hit rate 0.23% among 320,000; AID 485298, 2010; note: % of control where 0% means no effect; nearly all actives have a fitted effect of over 45% in size
#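 Yeast fusion mutant, YPEG (non-fermentable carbon), compound, 48 h at 37C non-permissive; CellTiterGlo added, 10 min RT, luminescence read. Rescued growth = division inhibition.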
# Abeta yeast res: qHTS for compounds that reverse cellular toxicity of Amyloid beta (A-beta) peptide in yeast: Primary Screen. AID 1347071, 2019. yeast expressing A-beta42, growth rescue, OD600, 48 h; response scale: 0% DMSO, 100% iron-clioquinol control. Potency, µM (top dose mostly 46.1 µM), actives largely listed as activators. hit rate 0.063% among 410,000; note: nearly all actives have a fitted effect of over 55% in size
#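 Yeast growth medium received pinned compounds, then yeast cells expressing toxic A-beta were added; plates incubated at 30 C for 48 hr. Growth read as absorbance at 600 nm, normalized to DMSO and equimolar FeCl3 plus clioquinol controls.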
# aSyn yeast inh: qHTS of alpha-syn Inhibitors; Potency, µM (titrated, usually from 46.1 µM), inactives show at the highest dose growth rescue (activation), most hits filed as activators; Yeast expressing alpha-synuclein, growth rescue, BacTiter-Glo, 24 h; hit rate 0.14% among 370,000; AID 652106, 2013; note: % of control where 0% means no effect; nearly all actives have a fitted effect of over 65% in size
#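 Rescue of yeast growth: cells expressing toxic alpha-synuclein, induced in galactose at OD600 0.02, incubated with compound 24 h at 30 C. ATP luminescence quantified growth; inhibitors of toxicity appear as activators.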
# The depositor's hits bear a star; i = inactive; ? = inconclusive; nt = no result given; [ ] = remark or other dose. Calls come from the whole dose curve; as a rule, active = well fitted curve in the direction sought with a large enough effect; inconclusive = small, poorly fitted or top-dose-only effect, or another doubt; inactive = no such curve, though single readings can be large; an effect the other way counts as inactive or inconclusive. Potency is the fitted concentration of half-maximal effect.
SMILES,TDP43 rescue,FUS suppressor,Mito fusion act,Abeta yeast res,aSyn yeast inh
CSc1ccc(CCNC(=O)c2ccc(-c3nc(COc4ccc(C)cc4)c(C)o3)cc2)cc1,11.4%,i,nt,i,nt
O=C(Cn1c2ncccc2c(=O)n1-c1ccccc1)NCc1ccccc1,12.6µM*,i,nt,i,nt
CCNc1ccc(/C=C/c2ccnc3ccccc23)cc1,nt,nt,nt,nt,1.9%
O=C1C=C(c2ccccc2)CC(/C=C/c2ccccc2)C1 (stereo unspecified),?,nt,15.8µM*,i,11.5%
Cc1occc1C(=O)Nc1ccccc1C(=O)O,-16.5%,i,2.7%,i,-23.2%
Cc1nc(Cl)sc1C(=O)Nc1cccc(Cl)c1,14.1µM*,i,9.1%,i,15.6%
COC(=O)c1ccc2nc(-c3ccc(F)cc3)c(Cc3cccc(F)c3)n2c1,23.8%,i,nt,i,-0.4%
O=C(Oc1ccc(C(=S)N2CCOCC2)cc1)c1cc([N+](=O)[O-])cc([N+](=O)[O-])c1,-9.3%,i,1.0%,i,2.3%
COc1cc(Nc2ncc3c(n2)CCN(Cc2cc(F)cc(F)c2)C3)cc(OC)c1,28.1%,i,nt,i,nt
COCCNC(=O)/C(C#N)=C/c1ccccc1Br,22.4µM*,i,4.0%,i,-3.1%
OC(c1ccccc1)c1nc(-c2cc3ccccc3o2)cs1 (stereo unspecified),14.1µM*,i,nt,i,11.2%
CCCS(=O)(=O)NCCc1sc2nc(-c3ccc(Cl)cc3)nn2c1C,?,i,nt,i,nt
CCCCCC1CCC(c2n[nH]c(=S)n2C)CC1 (stereo unspecified),14.1µM*,i,?,?,8.3%
O=C(CSc1nc2cc(Cl)ccc2s1)NCC1CCCO1 (stereo unspecified),20µM*,i,nt,i,8.0%
CC(C)OC(=O)NCCOC(=O)Nc1cccc(Cl)c1,?,i,-1.0%,i,-22.5%
CC(C)(C)c1cccc(Cn2nnc3ccccc32)c1O,?,i,20µM*,i,0.7%
CCOCCCNC(=O)c1ccc2c(=O)n(CCc3ccc(OC)c(OC)c3)c(=O)[nH]c2c1,0.0%[9.22 µM],i,nt,i,nt
O=C(OCc1nc2scc(-c3ccccc3)c2c(=O)[nH]1)c1ccco1,35.5µM*,i,-1.5%,?,4.6%
CC(C)(C)c1ccc(C(=O)N2CCC2(C)C(=O)Nc2cccc3ccccc23)cc1 (stereo unspecified),1.0%,?,nt,i,11.5%
Clc1ccc(SCc2cc(N3CCOCC3)nc(-c3ccccn3)n2)cc1,-10.2%,i,6.8%,12.6µM*,0.4%
COc1ccccc1Cn1c(/C=C/c2ccccc2)nc2ccccc21,20µM*,nt,26.7%,i,-29.1%
Cc1ccc(/C=N/NC(=O)c2ccccc2OCc2ccc(F)cc2)o1,11.8%,i,-4.4%,i,-5.9%
CCOC(=O)C1CCN(c2ncnc3c2[nH]c2cccc(OC)c23)CC1,-14.1%,22.4µM*,0.5%,i,1.4%
O=C(/C(=N/O)c1ccccc1)c1ccccc1,22.4µM*,i,nt,i,5.5%
COc1ccccc1N1CCN(C(=O)Nc2ccc([N+](=O)[O-])cc2)CC1,14.1µM*,i,9.2%,i,6.1%
O=[N+]([O-])c1ccc(C=NN2CCOCC2)s1,11.2µM*,i,nt,i,1.7%
